Assay in all cases: NCI-60 one-dose screen, 48 h (100 = growth as untreated, 0 = no growth, -100 = all killed)
What all share (settings): 10 µM unless noted

Test [1] relates to SR leukemia.
Test [2] relates to RPMI-8226 leukemia.
Test [3] relates to OVCAR-8 ovarian.
The subject of test [4] is OVCAR-5 ovarian.
In test [5] the test system is OVCAR-4 ovarian.
Test [6] relates to SK-OV-3 ovarian.
Test [7] concerns IGROV1 ovarian.
Test [8] relates to OVCAR-3 ovarian.
The test system of test [9] is HS 578T breast.
Test [10] relates to NCI/ADR-RES ovarian.

Drawing on PubChem BioAssay (NCI), this text covers growth for 27 molecules.

Compounds without any hit were thinned out: in the full panel of roughly 83,000, 20% have a hit.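 Growth was measured after 48 h exposure to one concentration of compound in 96-well plates. Values under 10 count as active.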 Unmarked numbers belong to inactive results. Calls of active or inactive are those of the source.

For the molecule `NC(=O)c1ccc(-c2c3ccccc3cc3c2ccc2ccccc23)cc1`, the growth is 15.9% in [1]; 49.7% in [2]; 77.4% in test [3]; 74.7% in test [4]; 80% in test [5]; 69.5% in [6]. Also, the growth was 42.6% in [7], 3.85% (active) in test [8], -12.4% (active) in test [9] and 16.6% in [10].
As for `CCOC(=O)C1=C(c2ccccc2)N=C2SC=C(c3ccc(Cl)cc3)N2C1c1ccc(Cl)cc1` (stereo not given), the growth in test [1] was 75.7%; in [2], 65.9%; in [3], 78.6%; in [4], 96.9%; in test [5], 48.7%; in test [6], 86.5%. Also, the growth is 72.3% in [7], 65.8% in test [8], 85.2% in [9] and 92.3% in test [10].
In the case of `CCOc1ccccc1Cn1ccnc1CCc1c(Cl)c(O)cc(O)c1C(=O)OC`, the growth in test [1] was 91.5%; in test [2] it was 86.9%; in [3] it was 97.7%; in test [4] it was 95.8%; in test [5], 114%; in test [6], 91.9%. Also, the growth was 94.8% in [7], 106% in [8], 107% in [9] and 93.5% in test [10].
Turning to `COC(CC(F)F)c1cn(S(=O)(=O)c2ccc(C)cc2)c2ccccc12` (stereo not given), the growth in test [1] is 12.2%; in test [2], 32.1%; in [3] it was 58.5%; in test [4] it was 33.3%; in [5], 65.5%; in test [6], 18.1%. For the same molecule, the growth in [7] was 35.8%; in test [8], 7.08% (active); in test [9], 32.5%; in test [10] it was 36.3%.
With `O=C(Nc1ccccc1)Nc1ncnc2c1ncn2-c1ccc(Cl)cc1`, the growth in test [1] is 74.1%; in test [2], 100%; in test [3], 83.7%; in test [4] it was 74.5%; in test [5] it was -29.6% (active); in test [6] it was 75.4%. Also, the growth in test [7] is 78.5%; in test [8], 99.5%; in test [9], 79.8%; in [10], 74.6%.
With `COc1cc2c(c(OC)c1OC)CCC(c1cccc(C(=O)Nc3cccc(Cl)c3)c1)O2` (stereo not given), the growth was 30.5% in test [1]; 39.1% in [2]; 75.1% in test [3]; 75.3% in test [4]; 70.3% in test [5]; 64.9% in test [6]. The growth was 63.8% in [7], 85.3% in test [8], 80.2% in test [9] and 83.8% in [10].
`Cc1ccc(C)n1-c1ccccc1-n1c(C)ccc1C`: the growth is 93.2% in [1]; 148% in test [2]; 102% in [3]; 118% in [4]; 105% in test [5]; 109% in test [6]. For the same molecule, the growth is 92.9% in test [7], 120% in test [8], 117% in [9] and 116% in test [10].
For `COC(=O)/C=C1/SC(=Nc2cccc(OC)c2)N(CCc2c[nH]c3ccc(O)cc23)C1=O`, the growth in test [1] was 0.788% (active); in test [2], 16.2%; in test [3], 41.6%; in test [4] it was 83.3%; in test [5], 49.4%; in test [6], 101%. The growth in [7] is 51.8%; in [8], 40.3%; in test [9], 66.5%; in [10], 58.8%.
On to `Cc1cc(N2CCN(CCNc3ccnc4cc(Cl)ccc34)CC2)nc(N2CCOCC2)n1`, for which the growth in test [1] was 3.62% (active); in test [2], 35.3%; in test [3], 74.1%; in test [4], 92.9%; in test [5], 53.8%; in [6] it was 85.2%. Also, the growth in test [7] was 66%; in test [8], 73.1%; in test [9] it was 85.8%; in test [10], 66.1%.
In the case of `COC(=O)/C=C1/SC(=Nc2ccc(C(F)(F)F)cc2)N(CCc2c[nH]c3ccc(O)cc23)C1=O`, the growth in [1] was -35.5% (active); in [2], -50.3% (active); in test [3], 13.9%; in test [4], -25.9% (active); in [5], -45.6% (active); in test [6], -5.47% (active). The growth in test [7] was -54.2% (active); in test [8], -31.1% (active); in test [9], 7.87% (active); in test [10], 21%.
Regarding `Cc1[nH]c(C(=O)Nc2ccc(C(=O)N3CCN(c4cc5c(cc4F)c(=O)c(C(=O)O)cn5C4CC4)CC3)cc2OC(C)C)c(Cl)c1Cl`, the growth was 45.9% in test [1]; 34.2% in test [2]; 78.2% in test [3]; 95.1% in [4]; 94.5% in test [5]; 110% in test [6]. In addition, the growth in [7] was 49.5%; in [8], 85.8%; in test [9], 87.2%; in [10] it was 78.4%.
As to `O=S(=O)(NCCCNc1nccc(-c2c(-c3ccc(F)c(O)c3)nc3occn23)n1)c1ccc(Cl)cc1`, the growth was 55.5% in test [1]; 40.4% in test [2]; 66.3% in test [3]; 118% in test [4]; 81.3% in [5]; 64.4% in test [6]. Further, the growth was 62.3% in [7], 95.3% in test [8], 64% in test [9] and 96.4% in test [10].
On to `CCOc1ccc(NC(=O)CSc2oc(-c3ccccc3)nc2S(=O)(=O)c2ccc(C)cc2)cc1`, for which the growth is 41.3% in [1]; 71.3% in test [2]; 40.2% in test [3]; 101% in test [4]; 51.1% in [5]; 83.3% in test [6]. The growth in test [7] is 95%; in test [8], 56.8%; in [9], 59.9%; in test [10] it was 58.9%.
Regarding `CCOC(=O)c1ccc2c(c1)nc(-c1ccccc1)n2C1CCCCC1`, the growth was 62.9% in test [1]; 63.7% in test [2]; 89.5% in test [3]; 117% in test [4]; 102% in test [5]; 36.7% in test [6]. Moreover, the growth is 106% in test [7], 108% in test [8], 111% in test [9] and 105% in [10].
`COc1ccc(/C=N/C2=C(C#N)C(c3ccccc3)c3ccc4ccccc4c3O2)cc1` (stereo not given): the growth in test [1] is 23.6%; in test [2], 8.19% (active); in [3], 14.1%; in test [4] it was 26.7%; in test [5], 56.6%; in test [6], 21.6%. The growth is 26.2% in [7], 2.08% (active) in [8], 29.8% in test [9] and 4.68% (active) in test [10].
On to `Ic1ccc(OCCCCn2ccnc2)cc1`, for which the growth was 45.1% in [1]; 73.5% in [2]; 95.5% in test [3]; 64.4% in test [4]; 44.7% in [5]; 80.9% in test [6]. Besides, the growth in [7] was 71.9%; in test [8], 39.2%; in test [9], 90.2%; in [10], 90.7%.
For the molecule `C=C1C(=O)O[C@H]2[C@H]1CC/C(Cn1cc(-c3ccccc3)nn1)=C\CC[C@@]1(C)O[C@@H]21`, the growth is 3.11% (active) in test [1]; -20.5% (active) in [2]; 5.7% (active) in test [3]; -2.95% (active) in test [4]; 35.9% in test [5]; 107% in [6]. Also, the growth in test [7] is 6.52% (active); in test [8], -84.3% (active); in test [9], 81.1%; in [10], 43.6%.
`O=S(=O)(Nc1cc(Cl)ccc1Cl)c1ccc(-c2cnc(C3CC3)o2)cc1`: the growth in [1] was 16.5%; in [2], 31%; in test [3] it was 56.2%; in [4], 72.1%; in test [5], 52.5%; in [6], 52%. In addition, the growth is 39.3% in test [7], 5.34% (active) in [8], -2.43% (active) in test [9] and 26% in test [10].
With `O=C(CSC(=S)n1cnnc1)NC(=O)c1ccccc1`, the growth in test [1] was 85.3%; in test [2], 100%; in [3], 115%; in test [4], 100%; in test [5], 100%; in test [6], 105%. The growth is 108% in test [7], 96.7% in test [8], 103% in test [9] and 99.7% in test [10].
For the molecule `C=C(CBr)[C@@H]1CC[C@]2(C(=O)O)CC[C@]3(C)[C@H](CC[C@@H]4[C@@]5(C)CCC(=O)C(C)(C)[C@@H]5CC[C@]43C)[C@@H]12`, the growth is 60% in [1]; 42.3% in [2]; 84.2% in [3]; 89.8% in [4]; 75.3% in test [5]; 121% in [6]. For the same molecule, the growth in [7] was 103%; in test [8], 70.8%; in test [9], 92.2%; in test [10], 83.4%.
For `O=C(N(c1ccccc1)c1ccccc1)n1cc(I)c2nc(Cl)nc(Cl)c21`, the growth was 18.9% in test [1]; 0.0387% (active) in test [2]; 22.6% in [3]; 63.7% in [4]; 68.4% in test [5]; 60.9% in test [6]. For the same molecule, the growth in test [7] is 61.8%; in test [8] it was 25.8%; in [9] it was 39.1%; in [10], 42.4%.
Consider `O=S(=O)(NCCCNc1nccc(-c2c(-c3ccc(F)c(O)c3)nc3sccn23)n1)c1ccccc1`, for which the growth in [1] is 33.9%; in test [2] it was 40.3%; in test [3], 54.2%; in [4], 113%; in [5], 75.6%; in [6], 78%. The growth in test [7] was 65%; in test [8], 66%; in test [9], 72.8%; in [10], 100%.
In the case of `CCOC(=O)C1=C(C)NC(=O)NC1c1c(Cl)n(CCCl)c2ccccc12` (stereo not given), the growth in test [1] was 102%; in test [2], 77.3%; in [3], 96.7%; in test [4], 101%; in test [5], 112%; in [6] it was 104%. In addition, the growth in test [7] was 103%; in [8], 98.5%; in [9], 93.1%; in [10], 97.1%.
Regarding `Cc1cc(N2CCCCC2)cc(C)c1-c1csc(NC(=O)c2ccncc2)n1`, the growth was 37.7% in [1]; 37.5% in [2]; 51.2% in [3]; 92.6% in [4]; 24.2% in test [5]; 62.6% in test [6]. The growth in [7] was 64.4%; in test [8], 50.5%; in [9] it was 75.2%; in [10] it was 56.4%.
On to `COc1ccc(-c2nn(-c3cccc(Cl)c3)cc2-c2cc(-c3ccc(Br)cc3)nc(N)n2)cc1`, for which the growth was 82% in test [1]; 84.1% in test [2]; 98.9% in [3]; 97.2% in test [4]; 96% in test [5]; 102% in test [6]. Also, the growth in test [7] was 89.2%; in test [8], 107%; in test [9], 99.7%; in [10], 99.8%.
Turning to `Cc1ccc(-c2nc(N3CCCNCC3)c3oc(-c4ccccc4)nc3n2)cc1`, the growth was -42.3% (active) in [1]; -49.1% (active) in test [2]; -44.1% (active) in test [3]; -87.3% (active) in test [4]; -62.6% (active) in test [5]; 95.5% in test [6]. Moreover, the growth in test [7] is -85.3% (active); in [8] it was -85.7% (active); in test [9] it was -29.8% (active); in [10], -45.5% (active).
As for `COC(=O)C1Cc2ccccc2CN1C(=O)c1ccc2c(c1)Cc1ccccc1-2` (stereo not given), the growth in [1] was 57.2% [50 µM]; in test [2] it was 18.1% [50 µM]; in test [3] it was 32.4% [50 µM]; in test [4], 62.4% [50 µM]; in [5], 20.2% [50 µM]; in [6], 86% [50 µM]. The growth in test [7] was 42.8% [50 µM]; in [8] it was 47% [50 µM]; in [9], 70.4% [50 µM]; in test [10], 25.6% [50 µM].
